From PubChem BioAssay AID1159577 (Broad Institute, 2015)
About 240 (18%) of roughly 1,300 compounds were called active. Not shown: some 8% with an inconclusive outcome. No rule for the calls is given here. A selection follows. Measured potencies and affinities stand elsewhere.

experiment: toxicity to human hepatoma HepG2 cells – cell-based, cherry-picked samples, cytotoxicity control, dose response (AID 1159577); conditions: HepG2 cytotoxicity counterscreen, plate reader; series mostly up to 19.5 µM

Compound | outcome
C[C@@H]1CN([C@@H](C)CO)C(=O)c2cccc(NC(=O)Nc3ccccc3)c2O[C@@H]1CN(C)C(=O)Nc1ccc(F)cc1 | inactive
COc1ccc2c3c(n(C)c2c1)[C@@H](CO)N(C(=O)c1ccc(F)cc1)CC31CN(CC2CCOCC2)C1 | inactive
CCCN1C[C@@H](C)[C@H](OC)CN(C)C(=O)c2ccc(NC(=O)c3cccc(F)c3)cc2OC[C@H]1C | inactive
COc1ccc2c3c(n(C)c2c1)[C@@H](CO)N(CC1CCCCC1)CC31CCN(Cc2nccs2)CC1 | inactive
COc1ccc2c3c(n(C)c2c1)[C@@H](CO)N(Cc1ccccc1F)CC31CCN(CC2CC2)CC1 | inactive
COc1ccc2c3c(n(C)c2c1)[C@H](CO)N(Cc1ccccc1F)CC31CCN(CC2CC2)CC1 | inactive
CCC(=O)N1CCC2(CC1)CN(Cc1cccc(Cl)c1)[C@H](CO)c1c2c2ccc(OC)cc2n1C | inactive
COc1ccc2c3c(n(C)c2c1)[C@@H](CO)N(C(=O)c1ccccc1)CC31CCN(C(=O)c2ccccc2)CC1 | inactive
COc1ccc2c3c(n(C)c2c1)[C@H](CO)N(C(=O)c1ccccc1)CC31CCN(C(=O)c2ccccc2)CC1 | inactive
COc1ccc2c3c(n(C)c2c1)[C@@H](CO)N(Cc1ccc(Cl)cc1)CC31CCN(CC2CC2)CC1 | inactive
COc1ccc2c3c(n(C)c2c1)[C@H](CO)N(Cc1ccncc1)CC31CCN(C(=O)Cc2ccncc2)CC1 | inactive
COc1ccc(-c2ccccc2[C@H]2[C@@H](CO)N(C(=O)C3CCOCC3)[C@H]2C#N)cc1 | inactive
COc1ccc2c3c(n(C)c2c1)[C@H](CO)N(Cc1cccnc1)CC31CN(C(=O)NC(C)C)C1 | inactive
CC(C)(C)[S@](=O)N1Cc2cc(C(=O)NCCN3CCCCC3)nc(-c3cccc(-c4cccc(C#N)c4)c3)c2[C@@H]1CCO | inactive
C[C@@H]1CN([C@@H](C)CO)S(=O)(=O)c2ccc(C#Cc3ccncc3)cc2O[C@H]1CN(C)S(=O)(=O)c1ccc(F)cc1 | inactive
OC[C@H]1CC[C@@H]2O[C@H](CCc3ccc(C#CCc4ccccc4)cc3)[C@@H](n3cc(-c4ccccc4)nn3)C[C@@H]2O1 | inactive
O=C(C1CCCC1)N1CC[C@@H]2[C@H]1c1cc(C3=CCCCC3)ccc1N[C@@H]2CO | inactive
Cc1ccc(S(=O)(=O)N(C)C[C@@H]2OCc3ccccc3-c3c(n(C)c4ccccc34)C(=O)N([C@@H](C)CO)C[C@@H]2C)cc1 | inactive
CCCc1cn([C@H]2C[C@@H]3O[C@@H](CO)CC[C@@H]3O[C@@H]2CCc2ccc(-c3ccc(OC)cc3)cc2)nn1 | inactive
COc1cccc(-c2cn(CC[C@@H]3CC[C@H](NS(=O)(=O)c4ccccc4Cl)[C@H](CO)O3)nn2)c1 | inactive
CCCc1cn([C@H]2C[C@@H]3O[C@H](CO)CC[C@@H]3O[C@@H]2CCc2ccc(-c3ccc(OC)cc3)cc2)nn1 | inactive
COc1ccc(S(=O)(=O)N[C@@H]2CC[C@H](CCn3cc(-c4ccccc4F)nn3)O[C@@H]2CO)cc1 | inactive
CCC(=O)N1C[C@H](C)[C@H](OC)CN(C)C(=O)c2cc(NC(=O)Nc3cccc(F)c3)ccc2OC[C@@H]1C | inactive

Compound | outcome
O=C(Nc1cccc(F)c1)N[C@@H]1CC[C@H](CCNS(=O)(=O)c2cccc(Cl)c2)O[C@H]1CO | inactive
C[C@H]1CN([C@@H](C)CO)C(=O)c2c(c3ccccc3n2C)-c2ccccc2CO[C@H]1CN(C)S(=O)(=O)c1ccccc1C#N | inactive
COc1ccc(C#Cc2ccc3c(c2)[C@@H]2[C@@H](CCN2C(=O)C2CCC2)[C@H](CO)N3)cc1 | inactive
CN1CCCCN2[C@@H](CO)[C@@H](c3ccc(-c4cccnc4)cc3)[C@@H]2C1 | inactive
O=C(Nc1ccccc1F)N1CCCCN2[C@@H](CO)[C@H](c3ccc(C#Cc4cccnc4)cc3)[C@@H]2C1 | inactive
O=C(Nc1ccccc1F)N1CCCCN2[C@H](CO)[C@H](c3ccc(C#Cc4cccnc4)cc3)[C@@H]2C1 | inactive
COCC(=O)Nc1ccc2c(c1)C(=O)N(C)C[C@@H](OC)[C@H](C)CN(CC1CCCCC1)[C@@H](C)CO2 | inactive
CCCN1C[C@H](C)[C@@H](OC)CN(C)C(=O)c2cc(NC(=O)Nc3cccc(F)c3)ccc2OC[C@H]1C | inactive
CCC(=O)N[C@H]1C=C[C@H](CC(=O)NCC2CCCCC2)O[C@@H]1CO | inactive
CCC(=O)N1CCC2(CC1)CN(Cc1ccc3c(c1)OCO3)[C@@H](CO)c1c2c2ccc(OC)cc2n1C | inactive
COc1ccc2c3c([nH]c2c1)[C@H](CO)N(Cc1cccc(F)c1)CC31CCN(Cc2ccccn2)CC1 | inactive
CCCC(=O)Nc1ccc2c(c1)OC[C@@H](C)N(Cc1cc(-c3ccccc3)on1)C[C@@H](C)[C@H](OC)CN(C)C2=O | inactive
CCCC(=O)N1CC2(C1)CN(S(=O)(=O)c1ccc(C)cc1)[C@@H](CO)c1[nH]c3cc(OC)ccc3c12 | inactive
COc1cccc(-c2ccc([C@H]3[C@H](CO)N4CCCCN(CC5CC5)C[C@@H]34)cc2)c1 | inactive
COc1cccc(S(=O)(=O)N(C)C[C@@H]2OCc3ccccc3-c3c(n(C)c4ccccc34)C(=O)N([C@H](C)CO)C[C@@H]2C)c1 | inactive
COc1ccc2c3c(n(C)c2c1)[C@H](CO)N(C(=O)Nc1ccc(F)cc1)CC31CCN(C(=O)c2cccnc2)CC1 | inactive
CCCC(=O)Nc1ccc2c(c1)OC[C@@H](C)N(Cc1ccc(F)cc1)C[C@@H](C)[C@H](OC)CN(C)C2=O | inactive
CC=Cc1ccc2n(c1=O)C[C@H]1[C@H](CO)[C@@H](C(=O)N3CCC(Cc4ccccc4)CC3)N(CCC)[C@@H]21 (mixture of isomers) | inactive
C[C@H](CO)N1C[C@H](C)[C@H](CN(C)S(=O)(=O)c2ccc(F)cc2)OCc2ccccc2-c2c(n(C)c3ccccc23)C1=O | inactive
Cc1ccc(-c2ccccc2[C@H]2[C@@H](C#N)N(C(=O)c3cccc(F)c3)[C@H]2CO)cc1 | inactive
C[C@H]1CN([C@@H](C)CO)C(=O)c2c(c3ccccc3n2C)-c2ccccc2CO[C@@H]1CN(C)S(=O)(=O)c1cccc(F)c1 | inactive
C[C@H](CO)N1C[C@H](C)[C@@H](CN(C)C(=O)Nc2ccc(F)cc2)Oc2ccc(NC(=O)Nc3ccc(C(F)(F)F)cc3)cc2CC1=O | inactive
C[C@H](CO)N1C[C@H](C)[C@H](CN(C)CC2CC2)Oc2ccc(NC(=O)Nc3ccccc3)cc2CC1=O | inactive

Compound | outcome
COc1ccc(NC(=O)N(C)C[C@H]2Oc3ccc(NC(=O)Nc4ccc(C(F)(F)F)cc4)cc3CC(=O)N([C@H](C)CO)C[C@@H]2C)cc1 | inactive
C[C@H]1CN([C@@H](C)CO)C(=O)Cc2cc(NC(=O)Nc3ccc(C(F)(F)F)cc3)ccc2O[C@@H]1CN(C)C(=O)Nc1ccc2c(c1)OCO2 | inactive
C[C@@H]1CN([C@@H](C)CO)C(=O)Cc2cc(NC(=O)Nc3ccccc3)ccc2O[C@H]1CN(C)CC1CC1 | inactive
C[C@H](CO)N1C[C@H](C)[C@@H](CN(C)C(=O)Nc2ccc3c(c2)OCO3)Oc2ccc(NC(=O)Nc3ccc(C(F)(F)F)cc3)cc2CC1=O | inactive
O=C(c1cccc(F)c1)N1CC(=O)N2[C@H](C1)[C@@H](c1ccc(-c3cccnc3)cc1)[C@@H]2CO | inactive
COCC(=O)N1CCC2(CC1)CN(Cc1cccc(OC)c1)[C@@H](CO)c1[nH]c3cc(OC)ccc3c12 | inactive
C[C@@H]1CN([C@@H](C)CO)C(=O)c2cccc(NC(=O)c3nc4ccccc4s3)c2O[C@@H]1CN(C)C(=O)Nc1cccc2ccccc12 | inactive
Cc1ccc(-c2ccc3c(c2)O[C@@H](CN(C)C(=O)C2CCCCC2)[C@H](C)CN([C@H](C)CO)S3(=O)=O)cc1 | inactive
N#Cc1cccc(-c2ccc3c(c2)[C@H]2[C@H](CCN2C(=O)c2ccncc2)[C@H](CO)N3)c1 | inactive
COc1cccc(CN2CC3(CN(Cc4ccccn4)C3)c3c([nH]c4cc(OC)ccc34)[C@@H]2CO)c1 | inactive
COc1ccc2c3c(n(C)c2c1)[C@@H](CO)NCC31CCN(Cc2ccc(-c3ccccn3)cc2)CC1 | inactive
COc1ccc2c3c(n(C)c2c1)[C@H](CO)N(C(=O)Nc1ccc(F)cc1)CC31CCN(Cc2ccccn2)CC1 | inactive
COc1cccc(CN2CC3(CN(Cc4ccccn4)C3)c3c([nH]c4cc(OC)ccc34)[C@H]2CO)c1 | inactive
COc1ccc(S(=O)(=O)N(C)C[C@@H]2OCc3ccccc3-c3c(n(C)c4ccccc34)C(=O)N([C@H](C)CO)C[C@H]2C)cc1 | inactive
C[C@@H]1CN([C@@H](C)CO)C(=O)c2c(c3ccccc3n2C)-c2ccccc2CO[C@H]1CN(C)S(=O)(=O)c1ccc(C(F)(F)F)cc1 | inactive
O=C(c1ccccn1)N1CC[C@H]2[C@H](CO)Nc3ccc(-c4ccccc4)cc3[C@H]21 | inactive
CCC(=O)N1CCC2(CC1)CN(Cc1ccc(Cl)cc1)[C@H](CO)c1[nH]c3cc(OC)ccc3c12 | inactive
Cc1ccccc1-c1ccc(C2[C@H]3CNC[C@@H]2N3S(=O)(=O)c2cccc(F)c2)cc1 (some centres undefined) | inactive
CC(C)NC(=O)N1[C@H](C#N)[C@H](c2ccc(C#CC3CCCCC3)cc2)[C@@H]1CO | inactive
N#C[C@@H]1[C@@H](c2ccc(C#CC3CCCCC3)cc2)[C@H](CO)N1C(=O)Nc1ccc(F)cc1 | inactive
N#C[C@@H]1[C@H](c2ccc(C#CC3CCCCC3)cc2)[C@H](CO)N1C(=O)Nc1ccc(F)cc1 | inactive
N#C[C@@H]1[C@@H](c2ccc(C#Cc3ccc(F)cc3)cc2)[C@H](CO)N1C(=O)C1CCCC1 | inactive
OC[C@@H]1[C@@H](c2ccccc2)C2(CN(CCC(F)(F)F)C2)N1Cc1ccccc1 | inactive
